Rows were chosen to be rich in hits. Some 11% of all compounds tested hit in one or more screens of this group.
PI5P4K alpha inh – blocks human PI5P4K alpha kinase activity; P48426; PI5P4Kalpha enzyme, ADP-Glo luminescence, 60 min; hits give low values; max response, %; 1.2% of 330,000 active; AID 652105; active = max response of -50% or lower; inconclusive = between -30% and -50%; inactive = -30% or higher; note: value at the top dose of about 77 µM; % is set by controls: 0 for no effect and ±100 for the full control effect
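Quantitative HTS of the MLSMR library against PI5P4Kalpha with substrate. ATP added last at 5 microM final; room temperature, 60 minutes. Remaining ATP depleted, ADP converted and read as luminescence.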
G9a inh – inhibitors of human histone lysine methyltransferase G9a; Q96KQ7; G9a H3K9 monomethylation, AlphaScreen, 2 h; Potency, µM (highest dose often 102 µM), for inactives: top-dose activity, negative = inhibition, usual class: inhibitors; 8.8% of 350,000 active; AID 504332; note: potency is the fitted concentration of half-maximal effect; % is set by controls: 0 for no effect and ±100 for the full control effect; nearly all actives have a fitted effect of over 75% in size
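G9a (20 nM) was preincubated 15 min with compound, then reacted 2 h at room temperature with 500 nM biotin-H3K9 peptide and 20 µM SAM. Monomethyl-H3K9 detected by AlphaScreen using anti-H3K9me1 antibody.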
JMJD2A Tudor – JMJD2A Tudor domain (human) inhibition; 4.4% of 390,000 active; AlphaScreen JMJD2A-Tudor / H3K4me3 peptide binding; AID 504339; Potency, µM (highest dose often 114 µM), for inactives: top-dose activity change, negative = inhibition, usual class: inhibitors; note: potency is the fitted concentration of half-maximal effect; % is set by controls: 0 for no effect and ±100 for the full control effect; nearly all actives have a fitted effect of over 50% in size
BAZ2B block – BAZ2B (human) inhibition; AlphaScreen BAZ2B-H3K14Ac peptide displacement; Potency, µM (doses to about 114 µM), inactives show top-dose activity change, negative = inhibition, usual class: inhibitors; 4.4% of 360,000 active; AID 504333; note: potency is the fitted concentration of half-maximal effect; % is set by controls: 0 for no effect and ±100 for the full control effect; nearly all actives have a fitted effect of over 60% in size
Target sequence (Q9UIF8 whole entry, looked up): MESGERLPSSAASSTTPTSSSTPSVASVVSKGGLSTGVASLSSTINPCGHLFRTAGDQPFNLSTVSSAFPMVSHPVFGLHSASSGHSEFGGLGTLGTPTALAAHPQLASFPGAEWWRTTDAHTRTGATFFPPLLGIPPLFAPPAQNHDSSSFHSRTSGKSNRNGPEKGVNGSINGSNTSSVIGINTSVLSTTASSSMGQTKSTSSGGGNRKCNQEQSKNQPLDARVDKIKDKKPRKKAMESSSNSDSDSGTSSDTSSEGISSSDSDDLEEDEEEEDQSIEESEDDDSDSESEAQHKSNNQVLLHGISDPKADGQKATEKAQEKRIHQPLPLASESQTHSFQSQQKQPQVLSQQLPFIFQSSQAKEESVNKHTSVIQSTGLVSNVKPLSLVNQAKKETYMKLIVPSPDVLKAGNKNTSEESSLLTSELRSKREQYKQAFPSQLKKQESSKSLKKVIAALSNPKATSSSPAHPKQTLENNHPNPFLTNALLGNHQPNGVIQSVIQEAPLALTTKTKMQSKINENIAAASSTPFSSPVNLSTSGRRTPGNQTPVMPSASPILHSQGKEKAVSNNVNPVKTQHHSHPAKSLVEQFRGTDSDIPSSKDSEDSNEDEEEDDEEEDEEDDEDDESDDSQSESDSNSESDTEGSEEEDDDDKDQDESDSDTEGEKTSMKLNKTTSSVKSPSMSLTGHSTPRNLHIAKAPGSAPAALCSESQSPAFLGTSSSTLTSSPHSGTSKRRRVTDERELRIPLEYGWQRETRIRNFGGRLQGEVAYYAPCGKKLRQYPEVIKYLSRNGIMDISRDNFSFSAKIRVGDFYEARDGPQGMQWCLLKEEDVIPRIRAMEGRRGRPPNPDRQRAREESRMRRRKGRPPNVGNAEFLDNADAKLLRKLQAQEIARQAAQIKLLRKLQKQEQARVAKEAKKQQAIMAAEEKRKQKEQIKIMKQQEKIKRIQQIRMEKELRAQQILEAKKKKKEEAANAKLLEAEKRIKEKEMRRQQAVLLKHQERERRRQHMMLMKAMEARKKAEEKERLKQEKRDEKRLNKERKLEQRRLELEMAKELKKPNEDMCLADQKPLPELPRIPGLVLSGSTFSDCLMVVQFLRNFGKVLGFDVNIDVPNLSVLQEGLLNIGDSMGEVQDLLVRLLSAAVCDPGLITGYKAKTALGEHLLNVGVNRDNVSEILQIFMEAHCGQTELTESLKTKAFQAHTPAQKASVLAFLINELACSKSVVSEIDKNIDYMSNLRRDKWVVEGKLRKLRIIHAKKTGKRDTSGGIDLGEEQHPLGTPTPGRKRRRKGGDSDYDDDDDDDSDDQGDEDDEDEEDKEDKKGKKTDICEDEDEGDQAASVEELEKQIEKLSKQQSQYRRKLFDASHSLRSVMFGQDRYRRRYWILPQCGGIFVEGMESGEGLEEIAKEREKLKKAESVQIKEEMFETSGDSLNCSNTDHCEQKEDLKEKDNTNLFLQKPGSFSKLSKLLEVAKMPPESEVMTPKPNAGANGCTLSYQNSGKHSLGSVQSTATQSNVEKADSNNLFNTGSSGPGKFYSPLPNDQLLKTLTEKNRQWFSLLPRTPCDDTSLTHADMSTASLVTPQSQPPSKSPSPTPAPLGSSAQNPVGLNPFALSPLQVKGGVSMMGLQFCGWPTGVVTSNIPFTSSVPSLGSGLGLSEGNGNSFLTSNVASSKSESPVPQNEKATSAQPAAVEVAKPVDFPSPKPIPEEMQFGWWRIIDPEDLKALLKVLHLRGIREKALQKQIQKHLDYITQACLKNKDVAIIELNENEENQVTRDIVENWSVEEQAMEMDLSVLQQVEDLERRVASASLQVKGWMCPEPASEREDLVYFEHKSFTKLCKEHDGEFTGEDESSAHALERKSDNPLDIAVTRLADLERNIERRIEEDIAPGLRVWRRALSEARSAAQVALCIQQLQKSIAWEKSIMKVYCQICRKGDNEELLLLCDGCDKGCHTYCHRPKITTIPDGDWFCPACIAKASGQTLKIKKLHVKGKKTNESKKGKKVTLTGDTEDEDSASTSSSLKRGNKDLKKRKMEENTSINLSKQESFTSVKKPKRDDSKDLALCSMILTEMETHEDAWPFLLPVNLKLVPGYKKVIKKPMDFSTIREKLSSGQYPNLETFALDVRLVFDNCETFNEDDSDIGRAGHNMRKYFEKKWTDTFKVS
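Protein-peptide AlphaScreen: BAZ2B 50 nM, b-H3K14Ac 50 nM, 1x PBS pH 7.4 + 0.01% Tween-20. Preincubation 30 min RT; cpd 30 min RT (top 110 uM); beads 20 min RT, light-protected.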
HP1b chromo inh – blocks HP1-beta chromodomain binding to methylated histone tails. AID 540317. Potency, µM (top dose mostly 114 µM), for the others: top-dose activity change, negative = inhibition, most hits filed as inhibitors. 0.56% of 390,000 active. AlphaScreen HP1-beta / biotin-H3K9me3 peptide binding. P83916; note: potency is the fitted concentration of half-maximal effect; nearly all actives have a fitted effect of over 70% in size
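Compound inhibition of the preformed complex between 50 nM HP1-beta and 50 nM biotinylated H3K9me3 peptide was read by AlphaScreen. Buffer was PBS pH 7.4 with 0.01% Tween-20. Incubations ran 30 min at room temperature, with 10 ug/mL donor/acceptor beads.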
L3MBTL1 block – inhibitors of human L3MBTL1. Q9Y468. AlphaScreen L3MBTL1–H3K9me1 peptide binding. Potency, µM (highest dose often 57.1 µM), for the others: at the top dose activity, negative = inhibition, usual class: inhibitors. 0.66% of 230,000 active. AID 485360; note: potency is the fitted concentration of half-maximal effect; % is set by controls: 0 for no effect and ±100 for the full control effect; nearly all actives have a fitted effect of over 60% in size
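L3MBTL1 (50 nM) pre-complexed 30 min with biotinylated H3(1-15)K9me1 peptide (75 nM), then compounds added for 30 min at room temperature; AlphaScreen streptavidin donor/nickel chelate acceptor beads (10 ug/mL final) read after 30 min dark incubation.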
ADP-Glo interf – counter-screen for PI5P4K inhibitors: ADP-Glo detection interference, no enzyme; 1,100 tested, under 10 active; AID 743285; shares compounds with PI5P4K alpha inh; ADP-Glo detection counter-screen, luciferase luminescence, no enzyme; Potency, µM (titrated, usually from 76.9 µM), for the others: at the highest dose activity change, negative = inhibition, usual class: inhibitors
* hit, by the source's call; ? = inconclusive; . = not tested or not shown; [ ] = dose if it differs, or a comment. Unless noted, calls come from the whole dose curve; as a rule, active = well fitted curve in the direction sought with a large enough effect; inconclusive = small, poorly fitted or top-dose-only effect, or another doubt; inactive = no such curve, though single readings can be large; an effect the other way counts as inactive or inconclusive.

SMILES	PI5P4K alpha inh	G9a inh	JMJD2A Tudor	BAZ2B block	HP1b chromo inh	L3MBTL1 block	ADP-Glo interf
CCOc1ccccc1N1CSC2=C(C#N)C(c3c(OC)ccc4ccccc34)CC(=O)N2C1 (centres undefined)	-85*	0.56µM*	35µM*	50µM*	?	-14%	-5%
CCOc1ccc(NC(=O)N2CCC(n3nnc4ccccc43)CC2)cc1	-51*	.	-26%	?	12%	-5%	2%
CC(C)C(=O)Nc1ccccc1N1CCN(S(C)(=O)=O)CC1	0	9%[59 µM]	-17%	-1%	8%	-7%	-5%
COc1cc(OC)c(NC(=O)Cc2c(C(=O)O)c(C)cn2C)cc1Cl	.	10%[59 µM]	-20%	?	-11%	.	.
Cc1nc2cnc(N3CCN(C)CC3)nc2n(Cc2ccc(F)cc2)c1=O	.	1%[0.501 µM]	.	.	.	.	.
Cc1nn(-c2nc3ccccc3[nH]2)c(=O)c2ccccc12	-60*	0%	-9%	-3%	31%	1%	?
COc1ccc(C2C3C=CCC(c4cccc(/C=C/c5ccccc5)c4)C3C(=O)N2Cc2ccccc2)cc1Cl (centres undefined)	.	.	-13%	.	33%	.	.
COc1ccc(Cl)cc1C(Nc1cccnc1)c1ccc2cccnc2c1O (centres undefined)	-72*	4µM*	35µM*	35µM*	?	-15%	2%
Cc1ccc(/C=C/c2onc(C)c2S(=O)(=O)N2CCC(C(=O)N3CCC(N(C)C(C)C)CC3)CC2)cc1	.	-4%[59 µM]	-35%	-11%	12%[57 µM]	.	.
CCc1ccccc1Nc1nc2cc(Cl)c(Cl)cc2nc1-n1nc(C)cc1C	.	11%[59 µM]	6%	14%	34%	.	.
CCOC(=O)c1ccc(NC(=O)CSc2c(C(C)C)cnc3c2c(=O)n(C)c(=O)n3C)cc1	.	?	?	?	21%[57 µM]	.	.
CCOC(=O)[C@]12CCCC=C1N(Cc1ccccc1)C(=O)[C@H](CC(=O)NCCCOC)C2	-57*	.	.	.	.	.	-1%
Cc1cccc(C(=O)Oc2c(Br)cc(Br)cc2/C=N/NC(=O)c2ccncc2)c1	-6	23%	-21%[57.1 µM]	-9%	-6%	.	.
Cc1ccc(N=c2oc3cc(O)ccc3cc2C(N)=O)cc1	-52*	-14%	-34%[57.1 µM]	-36%	26%	-16%	-2%
COc1ccc2nc(SCC(=O)N3CCN(c4ccc(F)cc4)CC3)c(C#N)cc2c1	-50*	?	?	8%	?	0%	6%
O=C(Nc1ccc(-c2nc3ncccc3o2)cc1)c1ccco1	-53*	-36%[12.7 µM]	35µM*	-4%	-13%	-15%	5%
NC(=O)c1c(NC(=O)CN2CCN(S(=O)(=O)c3ccccc3)CC2)sc2c1CCC2	-65*	17%[12.7 µM]	-30%	-11%	-10%	?	0%
COc1ccc(C2/C=C\CN(C(=O)CC(C)(C)C)C(C)C(=O)N2Cc2ccc(F)cc2)cc1 (centres undefined)	.	.	-14%	.	40%	.	.
O=C(O)c1ccc(Cl)c(S(=O)(=O)Nc2ccc3[nH]c(=O)[nH]c3c2)c1	-65*	?	-34%	?	56%	?	5%
N#Cc1c(SCC(=O)Nc2nncs2)sc2c(O)cc(=O)[nH]c12	-76*	?	25µM*	10µM*	?	.	1%
CCOC(=O)c1[nH]c(C)c(C(=O)N2CCN(c3ccc(F)cc3)CC2)c1C	.	?	-27%	-34%	16%	-5%	.
Cc1ccc([N+](=O)[O-])cc1S(=O)(=O)Nc1ccc(C(=O)N2CCN(C(=O)c3ccco3)CC2)cc1	-53*	-11%[2.33 µM]	79µM*	?	-12%	-4%	0%
Cc1ccc(NCc2ccccc2F)cc1	-7	?	0%	-35%	21%	-3%	.
CC(=O)c1ccc(NC(=O)CN2C(=O)CCc3ccccc32)cc1	.	-21%[59 µM]	-21%	-14%	31%	.	.
NS(=O)(=O)c1ccc(NC(=O)c2ccc(S(=O)(=O)N3CCc4ccccc43)cc2)cc1	-66*	32µM*	-26%	-14%	28%	.	-3%
SMILES	PI5P4K alpha inh	G9a inh	JMJD2A Tudor	BAZ2B block	HP1b chromo inh	L3MBTL1 block	ADP-Glo interf
Cc1ccc(C(=O)Nc2ccc(Br)cc2)cc1S(=O)(=O)NCc1ccccc1	.	-1%[59 µM]	-24%	-3%	16%	.	.
Nc1ccc2nc3n(c(=O)c2c1)CCC3	-1	-8%	-18%	6%	44%	-12%	.
COc1ccc(CC(=O)NCC(=O)NC(Cc2ccccc2)C(=O)O)cc1 (centres undefined)	-65*	5%	-21%	-14%	27%	.	-1%
NC(=O)c1ccsc1NC(=O)CSc1n[nH]c(N)n1	7	.	-1%	.	22%	1%	.
Cc1nc2nc(-c3ccc(Cl)cc3Cl)nn2c(C)c1CCC(=O)Nc1ccc(F)cc1	.	6%[59 µM]	-5%	-4%	25%	.	.
CCn1c(SCc2nc3sc(C(=O)O)c(C)c3c(=O)[nH]2)nc2ccccc21	-64*	2.5µM*	40µM*	25µM*	28µM*	.	1%
COC(=O)[C@]12CCCCC=C1N(Cc1cccc3ccccc13)C(=O)[C@H](CC(=O)NCc1ccc(C)o1)C2	-52*	.	.	.	.	.	2%
O=C(c1cccc(Cl)c1)N1CCC(c2nc3ccccc3o2)CC1	.	0%[59 µM]	4%	-3%	37%	.	.
Cc1cc2c(s1)c1cnn(Cc3c(F)c(F)c(C(F)(F)F)c(F)c3F)c(=O)c1n2C	.	.	-25%	.	.	.	.
O=C1NC(c2cccs2)Nc2ccccc21 (centres undefined)	-58*	?	?	0%	-9%	.	2%
O=C(N/N=C/c1ccccn1)c1ccc(Cl)cc1	-4	?	-28%	1%	24%	.	.
O=C(c1ccc(Br)cc1)c1cc2ccc(O)cc2oc1=O	-63*	71µM*	?	-39%	-2%	.	-5%
C=C(C)CNC(=S)Nc1cccc2cnccc12	1	25%	-1%	34%	54%	12%	.
CN(C)C(=S)NCc1ccccc1	-54*	.	25µM*	3%	-5%	-1%	-7%
CCCCNc1ncnc2c1nnn2C	.	-7%[59 µM]	-15%	-6%	-15%	.	.
OCC1(Cc2ccccc2C(F)(F)F)CCN(Cc2ccccc2)CC1	-3	-6%	-13%	-16%	27%	2%	.
